SARS 3CLpro inh: SARS-CoV 3CLpro protease inhibitors, primary screen, biochemical, quenched FRET; AID 1706, 2009; recombinant SARS-CoV 3CLpro, quenched FRET peptide cleavage; 290,000 compounds, 0.14% hits; inhibition, % at 6 µM; in the data active = inhibition above about 12%
Yp Topo-I inh: Yersinia pestis topoisomerase I inhibitors, primary screen, biochemical, cleavage product accumulation, plate reader, single point; Y. pestis Topo-I cleavage product accumulation; activity, % at 10 µM; DNA topoisomerase I (Yersinia pestis CO92); AID 504884, 2011; 360,000 compounds, 0.064% hits; in the data active = activity above about 50%, passing the limit was not always enough
BioA inh: M. tuberculosis BioA enzyme inhibitors, primary screen, biochemical, plate reader, single point, HTS; 360,000 compounds, 0.096% hits; inhibition, % at 9.99 µM; AID 602481, 2012; 7,8-diaminopelargonic acid synthase BioA (Mycobacterium tuberculosis); purified M. tuberculosis BioA enzyme; in the data active = inhibition above about 40%
BJeLR lethal: MLPCN primary cell-based screen for lethality selective to Ras in HRASV12 cells | inhibition, % (no concentration beside the values) | BJeLR (HRASV12) viability, CellTiter-Glo ATP luminescence, 48 h | AID 1554, 2009 | 300,000 compounds, 0.17% hits; in the data active = inhibition above about 50%
MazEF act: activators of E. coli MazEF toxin-antitoxin RNase, primary screen, biochemical, fluorescence, uHTS; FAM/BHQ RNA-DNA oligo cleavage fluorescence, 5 h; activation, % at 20 µM; 350,000 compounds, 0.32% hits; in the data active = activation above about 50%
Target sequence (P0AE70 whole entry, looked up): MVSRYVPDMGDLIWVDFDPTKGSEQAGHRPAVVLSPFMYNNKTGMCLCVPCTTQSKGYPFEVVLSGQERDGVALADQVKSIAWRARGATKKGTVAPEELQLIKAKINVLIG
PfHsp40 yeast: rescue of yeast from PfHsp40 toxicity, primary screen, S. cerevisiae, ATP luminescence | S. cerevisiae expressing PfHsp40, growth rescue | 340,000 compounds, 0.68% hits | growth rescue, % at 12.5 µM; in the data active = growth rescue above about 28%, passing the limit was not always enough;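 also: yeast W303a lacking pdr1 and pdr3 grown in galactose medium; growth measured after three days at 30 °C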
Active calls of the source: *; i = inactive; / = not tested or not shown; + = active, no number. This is a sample that favours compounds with a hit; in the whole collection about 1.1% have one here.

SMILES | SARS 3CLpro inh | Yp Topo-I inh | BioA inh | BJeLR lethal | MazEF act | PfHsp40 yeast
COc1ccc(CN(C)C[C@H]2Oc3ccc(NC(=O)CCC(F)(F)F)cc3C(=O)N([C@H](C)CO)C[C@@H]2C)cc1 | / | / | 3 | / | / | /
CCC(=O)Nc1ccc2c(c1)Cc1cc([N+](=O)[O-])ccc1-2 | / | -6 | -3 | / | 58* | -1
COc1ccc(NC(=O)Nc2cccc3c2O[C@@H](CN(C)Cc2ccc(Cl)c(Cl)c2)[C@H](C)CN([C@@H](C)CO)C3=O)cc1 | / | / | 1 | / | / | /
Cc1c(C(=O)Nc2ccncc2)sc2nc(-c3ccccc3)cn12 | 1 | 21 | 0 | 13 | -9 | 1
COc1ccccc1NC(=S)NNC(=O)c1ccncc1 | 1 | 0 | 0 | 1 | -6 | -1
CSc1ccc(/C=C(\C#N)C(=O)NC2CCCCC2C)cc1 (stereo not drawn) | -3 | 29 | / | -3 | 4 | 0
Cc1cc(C(=O)OCC(=O)NC2CCS(=O)(=O)C2)c2ccccc2n1 (stereo not drawn) | 4 | 3 | -1 | 4 | 11 | 1
Cc1cc(C)c(NC(=O)Cn2nnc(C(=O)NCc3ccc4c(c3)OCO4)c2N)c(C)c1 | 2 | 40 | -2 | 5 | 70* | 2
COc1ccccc1C1CCN(c2cc(O)ccc2[N+](=O)[O-])CC1 | 8 | -9 | 0 | 5 | 3 | 124*
O=C(c1ccncc1)N1CCN(c2ccc(F)cc2)CC1 | 4 | 1 | 0 | 0 | 0 | 0
COc1cc2c(cc1OC)/C(=C/C(=O)c1ccc([N+](=O)[O-])c(C)c1)NCC2 | -1 | -3 | 0 | 12 | 74* | -1
Cc1ccc(NC(=O)CN(C)S(=O)(=O)c2cccc3nsnc23)cc1 | -5 | 7 | / | 2 | -3 | -1
COc1ccc2c(n1)Sc1nc3ccccc3nc1N2 | -4 | -3 | -3 | 0 | -234 | 336*
C[C@H](O)C#Cc1cnc2c(c1)C(=O)N([C@H](C)CO)C[C@H](C)[C@H](CN(C)C(=O)Nc1ccc(F)cc1)O2 | / | / | -1 | / | / | /
O=S(=O)(NN=Cc1ccc(O)cc1O)c1cc(Cl)c(Cl)cc1Cl | / | 3 | 1 | / | -2 | -1
Cc1nn(CC(=O)NCC(C)c2ccccc2)c(=O)c2cc3occc3n12 (stereo not drawn) | -2 | -1 | 0 | 0 | 16 | -2
COC(=O)c1ccccc1NC(=O)Cn1cnc2c(cnn2-c2ccccc2)c1=O | 2 | 14 | -8 | 6 | 63* | 0
COc1ccc(NC(=O)Nc2ccc3c(c2)[C@H]2C[C@H](CC(=O)NCCc4ccccc4)O[C@@H](CO)[C@H]2O3)cc1 | / | / | -5 | / | / | /
O=C(O)CN1CCNCCN(CC(=O)O)CCNCC1 | / | 1 | / | / | -13 | 107*
CCCN(CCC)c1nc(N)c(C#N)c(CC#N)c1C#N | -1 | -6 | / | -2 | 134* | 1
O=C(O)CN1C(=O)/C(=C\c2ccc(OC(=O)c3ccco3)cc2)SC1=S | 0 | 0 | -6 | -1 | 7 | 0
Cc1ccc(O)c(-c2cc(-c3cccc(Br)c3)n[nH]2)c1 | 4 | -26 | -1 | -8 | 4 | 119*
COc1ccccc1-c1ccc(SCc2ccc(F)cc2)nn1 | 7 | 32 | / | -4 | -15 | 6
CC(=O)N(C)C[C@@H]1Oc2ncc(-c3ccc(F)cc3)cc2C(=O)N([C@@H](C)CO)C[C@H]1C | / | / | -3 | / | / | /
O=C(C/C=N\O)Nc1ccc(Oc2ccccc2)cc1 | 2 | 16 | / | 1 | -10 | 46*
SMILES | SARS 3CLpro inh | Yp Topo-I inh | BioA inh | BJeLR lethal | MazEF act | PfHsp40 yeast
Cn1c(-c2ccc(C#N)cc2)c(C#Cc2ccccc2)c2ccccc21 | / | -3 | 0 | / | -8 | -1
O=C(C(=O)c1cc(Br)ccc1O)c1cc(Br)ccc1O | / | -1 | / | / | -11 | 112*
Cc1cc(C)c2cc(CN(CCO)C(=O)NC3CCCCC3)c(=O)[nH]c2c1 | 1 | 12 | 2 | 1 | -3 | 2
Cc1ccc(-c2nc(P(=O)(c3ccccc3)c3ccccc3)c(N3CCOCC3)o2)cc1 | 4 | 35 | / | 0 | -1 | 0
COc1ccc([N+](=O)[O-])c(S(=O)(=O)c2ccc(Cl)cc2)n1 | 2 | -11 | -2 | 5 | 4 | 50*
Cc1ccc(NC(=S)c2nc3ccccc3[nH]2)c(C)c1 | 3 | -6 | -1 | 5 | 15 | 331*
CCC(O)(CC)C(=O)NN(C(=O)CCl)c1ccccc1 | -2 | 5 | / | -6 | 15 | -1
Cc1cc(C)c2cc3c(N)c(C(=O)Nc4c(C)[nH]c(=O)[nH]c4=O)sc3nc2c1 | 6 | 1 | -2 | -2 | 155* | -1
CCN(CC)c1nc2ccccc2nc1C(C#N)C(=O)NCCc1ccccc1 (stereo not drawn) | 5 | -12 | -2 | -5 | + | -1
Cc1[nH]c2ccccc2c1N=Nc1ccccc1F | 4 | -24 | / | -5 | 14 | 170*
COc1cccc(C=NNC(=O)c2ccncc2)c1O | / | -6 | -1 | / | 5 | -3
CC(=NNC(=S)Nc1ccccc1)c1ccccn1 | / | 1 | / | / | 6 | /
CCC(=O)N[C@@H]1CC[C@H](CCn2cc(C3CC3)nn2)O[C@@H]1CO | / | / | -3 | / | / | /
O=C(C[C@H]1C=C[C@@H](NC(=O)CCN2CCCCC2)[C@H](CO)O1)Nc1ccc(-c2ccccc2)cc1 | / | / | 3 | / | / | /
O=C(c1ccc([N+](=O)[O-])c(CS(=O)(=O)c2ccc(Cl)cc2)c1)N1CCCC1 | 3 | -17 | 1 | -1 | 3 | 41*
COc1ccc(S(=O)(=O)N(C)C[C@H]2Oc3ccc(NC(=O)Nc4cccc5ccccc45)cc3C(=O)N([C@@H](C)CO)C[C@H]2C)cc1 | / | / | -1 | / | / | /
CC(=NNc1ccc([N+](=O)[O-])cn1)c1ccccc1 | / | 0 | -1 | / | 8 | -1
COc1ccc2c(C)cc(SCC(=O)Nc3cc(C(N)=O)cc(C(N)=O)c3)nc2c1 | 1 | -5 | 1 | -6 | 104* | -1
Cc1noc(C)c1S(=O)(=O)Nc1cccc2c1O[C@@H](CN(C)C(=O)Nc1ccc(F)cc1)[C@@H](C)CN([C@@H](C)CO)C2=O | / | / | 0 | / | / | /
Cc1ccccc1C(=O)NC(=S)Nc1sc2c(c1C#N)CCCC2 | 6 | -5 | -1 | -5 | 2 | 71*
S=C(Nc1ccc(OCc2ccccc2)cc1)Nc1cccc(Cl)c1Cl | 6 | 9 | 0 | -2 | -1 | 67*
